{"source": "PubChem BioAssay (NCATS)", "note": "Results filed as inconclusive are left out. Active and inactive are the calls of the source. Calls follow the shape of the dose curve; as a rule, active = well fitted curve in the direction sought with a large enough effect; inconclusive = small, poorly fitted or top-dose-only effect, or another doubt; inactive = no such curve, though single readings can be large; an effect the other way counts as inactive or inconclusive.", "data": [{"biological_target": "Voltage-gated inwardly rectifying potassium channel KCNH2 (Homo sapiens) (UniProt Q12809)", "sequence (Q12809 whole entry, looked up)": "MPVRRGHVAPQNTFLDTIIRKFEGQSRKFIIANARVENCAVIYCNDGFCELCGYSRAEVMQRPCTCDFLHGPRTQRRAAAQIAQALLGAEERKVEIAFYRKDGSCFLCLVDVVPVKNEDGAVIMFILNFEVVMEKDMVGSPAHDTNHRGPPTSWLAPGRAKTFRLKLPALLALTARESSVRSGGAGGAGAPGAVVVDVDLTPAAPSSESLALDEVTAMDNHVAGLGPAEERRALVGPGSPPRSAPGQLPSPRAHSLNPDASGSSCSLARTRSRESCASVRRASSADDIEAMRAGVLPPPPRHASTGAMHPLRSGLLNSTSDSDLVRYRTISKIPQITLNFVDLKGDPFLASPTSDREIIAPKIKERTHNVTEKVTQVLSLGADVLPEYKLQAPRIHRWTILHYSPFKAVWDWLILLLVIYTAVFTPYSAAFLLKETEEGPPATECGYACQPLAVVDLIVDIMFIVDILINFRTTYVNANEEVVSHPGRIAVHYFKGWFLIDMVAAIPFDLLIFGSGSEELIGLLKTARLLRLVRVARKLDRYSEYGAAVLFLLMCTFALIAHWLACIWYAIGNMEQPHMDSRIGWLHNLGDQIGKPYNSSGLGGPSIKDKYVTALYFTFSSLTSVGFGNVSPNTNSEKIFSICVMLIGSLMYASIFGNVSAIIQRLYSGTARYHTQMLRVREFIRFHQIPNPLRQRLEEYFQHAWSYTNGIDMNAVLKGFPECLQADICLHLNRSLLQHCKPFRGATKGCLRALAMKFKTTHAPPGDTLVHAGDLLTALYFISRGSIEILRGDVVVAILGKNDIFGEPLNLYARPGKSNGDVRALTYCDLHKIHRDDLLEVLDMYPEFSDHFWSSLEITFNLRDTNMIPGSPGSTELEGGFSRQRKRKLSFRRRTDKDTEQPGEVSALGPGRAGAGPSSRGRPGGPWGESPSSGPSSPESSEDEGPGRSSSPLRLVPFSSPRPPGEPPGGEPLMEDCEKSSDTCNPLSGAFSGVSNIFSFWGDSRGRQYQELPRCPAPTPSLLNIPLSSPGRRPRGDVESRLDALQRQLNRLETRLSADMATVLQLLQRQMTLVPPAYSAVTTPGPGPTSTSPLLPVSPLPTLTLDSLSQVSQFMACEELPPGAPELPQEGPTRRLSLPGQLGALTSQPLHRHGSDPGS", "test": "qHTS Assay for Small Molecule Inhibitors of the Human hERG Channel Activity (AID 588834);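 also: lower thallium flux fluorescence means stronger hERG block; nearly all actives have a fitted effect of over 50% in size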; also: potency is read from the fitted curve at half-maximal effect; as to activity change, negative = inhibition: top concentration of the series differs between compounds; % is scaled to controls: 0 for no effect and ±100 for the full control effect", "details": "U2OS BacMam hERG, FluxOR thallium flux fluorescence; series mostly up to 46.1 µM; activity change, negative = inhibition: at the top concentration", "summary_of_the_method": "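Homogeneous FluxOR thallium flux assay using hERG-expressing U2OS cells (BacMam). Compound treatment about 10 minutes preceded stimulation; reduced fluorescence taken as channel block.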", "values": [{"smiles": "CC[N+]1(C)CCCC(OC(=O)C(O)(c2ccccc2)c2ccccc2)C1", "note": "(stereo unspecified)", "activity change, negative = inhibition": "10.3% (inactive)"}, {"smiles": "Clc1ccc(CCC(Cn2ccnc2)Sc2c(Cl)cccc2Cl)cc1", "note": "(stereo unspecified)", "Potency": "5010 nM (active)"}, {"smiles": "C=C1C[C@@H]2[C@H](CC[C@]3(C)C(=O)CC[C@@H]23)[C@@]2(C)C=CC(=O)C=C12", "activity change, negative = inhibition": "3.04% (inactive)"}, {"smiles": "CCOC(=O)C1(c2ccccc2)CCN(CCC(C#N)(c2ccccc2)c2ccccc2)CC1", "Potency": "355 nM (active)"}, {"smiles": "CN(C)[C@@H]1C(=O)C(C(N)=O)=C(O)[C@@]2(O)C(=O)C3=C(O)c4c(O)cccc4[C@@](C)(O)[C@H]3C[C@@H]12", "activity change, negative = inhibition": "16.9% [at 20.6 µM] (inactive)"}, {"smiles": "CCC1C(=O)OCC1Cc1cncn1C", "note": "(stereo unspecified)", "activity change, negative = inhibition": "0.622% (inactive)"}, {"smiles": "Cc1ccc2c(c1)C1CN(C)CCC1N2", "note": "(stereo unspecified)", "activity change, negative = inhibition": "6.28% (inactive)"}, {"smiles": "CC(C)(C)NCC(O)c1cc(Cl)c(N)c(Cl)c1", "note": "(stereo unspecified)", "activity change, negative = inhibition": "25.9% (inactive)"}, {"smiles": "O=c1oc2ccccc2c(O)c1C(CC(O)c1ccc(-c2ccc(Br)cc2)cc1)c1ccccc1", "note": "(stereo unspecified)", "activity change, negative = inhibition": "7.68% (inactive)"}, {"smiles": "CC(=O)Nc1cc([As](=O)(O)O)ccc1O", "activity change, negative = inhibition": "6.08% (inactive)"}, {"smiles": "C#CCN(C)[C@H](C)Cc1ccccc1", "activity change, negative = inhibition": "-7.12% (inactive)"}, {"smiles": "CC(C)(N)Cc1ccc(Cl)cc1", "activity change, negative = inhibition": "6.37% (inactive)"}, {"smiles": "CC[N+](CC)(CC)CC", "activity change, negative = inhibition": "30.3% (inactive)"}, {"smiles": "CC(C)[N+](C)(CCOC(=O)C1c2ccccc2Oc2ccccc21)C(C)C", "activity change, negative = inhibition": "3.35% (inactive)"}, {"smiles": "CCC(C(N)=O)N1CCCC1=O", "note": "(stereo unspecified)", "activity change, negative = inhibition": "-6.82% (inactive)"}, {"smiles": "COc1ccc(Cc2nccc3cc(OC)c(OC)cc23)cc1OC", "Potency": "inactive"}, {"smiles": "O=C1CC[C@@]2(O)[C@H]3Cc4ccc(O)c5c4[C@@]2(CCN3CC2CC2)[C@H]1O5", "activity change, negative = inhibition": "-24% (inactive)"}, {"smiles": "N[C@@H]1C[C@H]1c1ccccc1", "activity change, negative = inhibition": "-7.8% (inactive)"}, {"smiles": "O=C(NC(O)C(Cl)(Cl)Cl)NC(O)C(Cl)(Cl)Cl", "note": "(stereo unspecified)", "activity change, negative = inhibition": "1.51% (inactive)"}, {"smiles": "C=C1CC[C@@]2(O)[C@H]3Cc4ccc(O)c5c4[C@@]2(CCN3CC2CC2)[C@H]1O5", "activity change, negative = inhibition": "-6.44% (inactive)"}, {"smiles": "Clc1cccc(N2CCNCC2)c1", "activity change, negative = inhibition": "9.58% (inactive)"}, {"smiles": "CCCC1CCCCN1", "note": "(stereo unspecified)", "activity change, negative = inhibition": "21.1% (inactive)"}, {"smiles": "FC(F)(F)c1cccc(C2=CCN(CCc3ccc4ccccc4c3)CC2)c1", "Potency": "1580 nM (active)"}, {"smiles": "CN1CCN(C(=O)O[C@H]2c3nccnc3C(=O)N2c2ccc(Cl)cn2)CC1", "activity change, negative = inhibition": "-2.92% (inactive)"}, {"smiles": "CN(C)CCc1ccc(O)cc1", "activity change, negative = inhibition": "1.89% (inactive)"}, {"smiles": "C=CCN1CC[C@]23c4c5ccc(O)c4O[C@H]2C(=O)CC[C@@]3(O)[C@H]1C5", "Potency": "inactive"}, {"smiles": "N[C@@H](Cc1ccc(Oc2cc(I)c(O)c(I)c2)c(I)c1)C(=O)O", "activity change, negative = inhibition": "9.25% (inactive)"}, {"smiles": "NP(N)(=O)NC(=O)c1ccc(F)cc1", "activity change, negative = inhibition": "1.17% (inactive)"}]}, {"biological_target": "Luciferin 4-monooxygenase (Photinus pyralis) (UniProt P08659)", "sequence (P08659 whole entry, looked up)": "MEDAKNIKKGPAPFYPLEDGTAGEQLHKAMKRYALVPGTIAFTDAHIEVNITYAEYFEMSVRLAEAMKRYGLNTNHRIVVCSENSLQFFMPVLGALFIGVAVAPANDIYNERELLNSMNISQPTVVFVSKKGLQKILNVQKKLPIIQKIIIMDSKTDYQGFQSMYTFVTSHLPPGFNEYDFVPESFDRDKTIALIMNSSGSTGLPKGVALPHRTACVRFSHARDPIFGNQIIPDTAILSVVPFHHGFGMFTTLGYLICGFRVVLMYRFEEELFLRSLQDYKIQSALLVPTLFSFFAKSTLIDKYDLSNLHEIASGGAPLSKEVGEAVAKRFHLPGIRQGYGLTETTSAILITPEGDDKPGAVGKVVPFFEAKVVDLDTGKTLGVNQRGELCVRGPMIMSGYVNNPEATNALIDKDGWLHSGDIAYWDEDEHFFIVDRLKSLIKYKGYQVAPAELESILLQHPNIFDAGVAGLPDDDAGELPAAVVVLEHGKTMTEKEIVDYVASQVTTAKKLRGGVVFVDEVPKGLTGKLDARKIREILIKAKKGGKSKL", "test": "Biochemical firefly luciferase enzyme assay for NPC (AID 624030);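 also: 0% = DMSO and -100% = full luciferase inhibition by PTC124 control; nearly all actives have a fitted effect of over 70% in size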", "details": "purified P. pyralis luciferase, luminescence, 5 min; series mostly up to 58.6 µM; activity change, negative = inhibition: at the top concentration", "summary_of_the_method": "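Counter-screen for direct inhibition of the luciferase enzyme by approved-drug library compounds, run at 10 nM enzyme in 50 mM Tris acetate (final). Luminescence was read within 5 min of enzyme-buffer addition and normalized to PTC124 versus DMSO (0%).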", "values": [{"smiles": "O=c1[nH]c2ccccc2n1C1CCN(CCCC(c2ccc(F)cc2)c2ccc(F)cc2)CC1", "activity change, negative = inhibition": "3.2% (inactive)"}, {"smiles": "CC[N+]1(C)CCCC(OC(=O)C(O)(c2ccccc2)c2ccccc2)C1", "note": "(stereo unspecified)", "activity change, negative = inhibition": "0.215% (inactive)"}, {"smiles": "CCOC(=O)C1(c2ccccc2)CCN(CCC(C#N)(c2ccccc2)c2ccccc2)CC1", "Potency": "inactive"}, {"smiles": "CC(C)(C)NCC(O)c1cc(Cl)c(N)c(Cl)c1", "note": "(stereo unspecified)", "activity change, negative = inhibition": "-0.15% (inactive)"}, {"smiles": "CC(=O)Nc1cc([As](=O)(O)O)ccc1O", "activity change, negative = inhibition": "0.916% (inactive)"}, {"smiles": "CC(C)(N)Cc1ccc(Cl)cc1", "activity change, negative = inhibition": "-0.575% (inactive)"}, {"smiles": "CC[N+](CC)(CC)CC", "activity change, negative = inhibition": "1.48% (inactive)"}, {"smiles": "CCC(C(N)=O)N1CCCC1=O", "note": "(stereo unspecified)", "activity change, negative = inhibition": "-4.46% (inactive)"}, {"smiles": "O=C(NC(O)C(Cl)(Cl)Cl)NC(O)C(Cl)(Cl)Cl", "note": "(stereo unspecified)", "activity change, negative = inhibition": "-1.66% (inactive)"}, {"smiles": "C=C1CC[C@@]2(O)[C@H]3Cc4ccc(O)c5c4[C@@]2(CCN3CC2CC2)[C@H]1O5", "activity change, negative = inhibition": "0.417% (inactive)"}, {"smiles": "Clc1cccc(N2CCNCC2)c1", "activity change, negative = inhibition": "3.52% (inactive)"}, {"smiles": "CCCC1CCCCN1", "note": "(stereo unspecified)", "activity change, negative = inhibition": "-5.95% (inactive)"}, {"smiles": "FC(F)(F)c1cccc(C2=CCN(CCc3ccc4ccccc4c3)CC2)c1", "activity change, negative = inhibition": "-1.1% (inactive)"}, {"smiles": "CN1CCN(C(=O)O[C@H]2c3nccnc3C(=O)N2c2ccc(Cl)cn2)CC1", "activity change, negative = inhibition": "0.415% (inactive)"}, {"smiles": "CN(C)CCc1ccc(O)cc1", "activity change, negative = inhibition": "-0.988% (inactive)"}, {"smiles": "NP(N)(=O)NC(=O)c1ccc(F)cc1", "activity change, negative = inhibition": "27.1% (inactive)"}]}, {"system": "not listed separately", "test": "S16 Schwann cell viability assay (CellTiter-Glo assay) (AID 624031);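 also: cellular ATP luminescence as a viability measure; plate controls were DMSO-treated cells for no effect and cell-free wells for full effect; nearly all actives have a fitted effect of over 70% in size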", "details": "S16 rat Schwann cells viability, 24 h; series mostly up to 57.5 µM; activity change, negative = cytotoxicity: at the top concentration", "summary_of_the_method": "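Untransfected S16 rat Schwann cells; compound 24 h, 37 °C/5% CO2; CellTiter-Glo ATP luminescence. % activity vs no-cell wells and DMSO controls (0%); concentration-effect curves classed by r2, response magnitude, activity.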", "values": [{"smiles": "CC[N+]1(C)CCCC(OC(=O)C(O)(c2ccccc2)c2ccccc2)C1", "note": "(stereo unspecified)", "activity change, negative = cytotoxicity": "0% (inactive)"}, {"smiles": "CCOC(=O)C1(c2ccccc2)CCN(CCC(C#N)(c2ccccc2)c2ccccc2)CC1", "activity change, negative = cytotoxicity": "-8.81% (inactive)"}, {"smiles": "CC(C)(C)NCC(O)c1cc(Cl)c(N)c(Cl)c1", "note": "(stereo unspecified)", "activity change, negative = cytotoxicity": "3.57% (inactive)"}, {"smiles": "CC(=O)Nc1cc([As](=O)(O)O)ccc1O", "activity change, negative = cytotoxicity": "4.94% (inactive)"}, {"smiles": "CC(C)(N)Cc1ccc(Cl)cc1", "activity change, negative = cytotoxicity": "-2.53% (inactive)"}, {"smiles": "CC[N+](CC)(CC)CC", "activity change, negative = cytotoxicity": "-1.7% (inactive)"}, {"smiles": "CCC(C(N)=O)N1CCCC1=O", "note": "(stereo unspecified)", "activity change, negative = cytotoxicity": "1.32% (inactive)"}, {"smiles": "O=C(NC(O)C(Cl)(Cl)Cl)NC(O)C(Cl)(Cl)Cl", "note": "(stereo unspecified)", "activity change, negative = cytotoxicity": "-3.74% (inactive)"}, {"smiles": "C=C1CC[C@@]2(O)[C@H]3Cc4ccc(O)c5c4[C@@]2(CCN3CC2CC2)[C@H]1O5", "activity change, negative = cytotoxicity": "-5.48% (inactive)"}, {"smiles": "Clc1cccc(N2CCNCC2)c1", "activity change, negative = cytotoxicity": "-21.3% (inactive)"}, {"smiles": "CCCC1CCCCN1", "note": "(stereo unspecified)", "activity change, negative = cytotoxicity": "10.3% (inactive)"}, {"smiles": "FC(F)(F)c1cccc(C2=CCN(CCc3ccc4ccccc4c3)CC2)c1", "activity change, negative = cytotoxicity": "0.346% (inactive)"}, {"smiles": "CN1CCN(C(=O)O[C@H]2c3nccnc3C(=O)N2c2ccc(Cl)cn2)CC1", "activity change, negative = cytotoxicity": "-16.9% (inactive)"}, {"smiles": "CN(C)CCc1ccc(O)cc1", "activity change, negative = cytotoxicity": "-23.5% (inactive)"}, {"smiles": "NP(N)(=O)NC(=O)c1ccc(F)cc1", "activity change, negative = cytotoxicity": "-24.6% (inactive)"}]}, {"system": "not listed separately", "test": "S16 Schwann cell PMP22 intronic element firefly luciferase assay (AID 624032); also: nearly all actives have a fitted effect of over 30% in size; also: potency is read from the fitted curve at half-maximal effect;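 as to activity change, negative = inhibition: plate controls were DMSO for no effect and PTC124 positive control mean for full effect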", "details": "S16 rat Schwann cells, PMP22 element FLuc, 24 h; series mostly up to 57.5 µM; activity change, negative = inhibition: at the top concentration", "summary_of_the_method": "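Rat S16 Schwann cells stably carrying a PMP22 intronic element-driven Fluc reporter were seeded overnight, then exposed to compounds for 24 h at 37 °C. Luminescence was normalized to PTC124 (positive control) and DMSO (0% activity).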", "values": [{"smiles": "CC(=O)Nc1cc([As](=O)(O)O)ccc1O", "activity change, negative = inhibition": "-7.97% (inactive)"}, {"smiles": "CC(C)(N)Cc1ccc(Cl)cc1", "activity change, negative = inhibition": "11.1% (inactive)"}, {"smiles": "CCC(C(N)=O)N1CCCC1=O", "note": "(stereo unspecified)", "activity change, negative = inhibition": "-2.9% (inactive)"}, {"smiles": "O=C(NC(O)C(Cl)(Cl)Cl)NC(O)C(Cl)(Cl)Cl", "note": "(stereo unspecified)", "activity change, negative = inhibition": "-25.6% (inactive)"}, {"smiles": "C=C1CC[C@@]2(O)[C@H]3Cc4ccc(O)c5c4[C@@]2(CCN3CC2CC2)[C@H]1O5", "activity change, negative = inhibition": "6.58% (inactive)"}, {"smiles": "Clc1cccc(N2CCNCC2)c1", "activity change, negative = inhibition": "55.1% (inactive)"}, {"smiles": "CCCC1CCCCN1", "note": "(stereo unspecified)", "activity change, negative = inhibition": "-4.85% (inactive)"}, {"smiles": "FC(F)(F)c1cccc(C2=CCN(CCc3ccc4ccccc4c3)CC2)c1", "activity change, negative = inhibition": "-2.47% (inactive)"}, {"smiles": "COc1cc2c(c(OC)c1OC)-c1ccc(OC)c(=O)cc1[C@@H](NC(C)=O)CC2", "Potency": "102 nM (active)"}, {"smiles": "CN1CCN(C(=O)O[C@H]2c3nccnc3C(=O)N2c2ccc(Cl)cn2)CC1", "activity change, negative = inhibition": "-7.81% (inactive)"}, {"smiles": "CN(C)CCc1ccc(O)cc1", "activity change, negative = inhibition": "-6.89% (inactive)"}, {"smiles": "NP(N)(=O)NC(=O)c1ccc(F)cc1", "activity change, negative = inhibition": "-6.03% (inactive)"}]}]}
